This is one part of a sample in which hits are shown more often than they occur.
Dicer inh: inhibitors of human Dicer processing of pre-microRNA; Q9UPY3; cat-ELCCA pre-miR-21 Dicer processing, chemiluminescence; hits give high values; z-score at 25 µM; hit rate 6% among 47,000; AID 1347074; in the data active = z-score above about 3, passing the limit was not always enough;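 note: higher signal means more uncleaved substrate so more Dicer inhibition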
Large screens that a line does not name were inactive; ! = not active in a repeat.

CCOC(=O)c1c(O)c(O)c(C(=O)OCC)n1-c1ccc(OC)cc1	none
CCOCCOC(=O)C1=C(C)NC2=C(C(=O)CCC2)C1c1coc2ccc(C)cc2c1=O (configuration not stated)	none
COc1ccc(-c2oc3ncn4nc(-c5ccccn5)nc4c3c2-c2ccc(OC)cc2)cc1	none
CCOC(=N)c1cccc(C(F)(F)F)c1	none
COc1cc(C)nc(NC(=O)Nc2sc(=S)n(C)c2C)n1	none
O=C(Oc1ccc2c(c1)oc(=O)c1ccccc12)c1ccc(F)cc1	none
CSC(N)=Nc1ccccc1	none
CN1C(=S)NNC(=O)c2cc(Cl)ccc21	none
COc1cc2ncnc(NCc3cccc4c3OCO4)c2cc1OC	none
COc1cc(/C=N/N=C/c2ccccc2O)cc(OC)c1OC	Dicer inh 7.43
COc1cc2c(cc1OC)/C(=C/c1cc(OC)c(OC)c(OC)c1)C(=O)N2	none
COc1ccc(C2CC(=O)c3cnn(-c4nc(C)cc(C)n4)c3C2)cc1OC (configuration not stated)	none
COc1cc(C2C(C#N)=C(N)Oc3cc(O)ccc32)ccc1OCc1ccccc1 (configuration not stated)	none
CN(C)/C=C(\Sc1ncccn1)C(=O)c1ccc(Cl)cc1	none
CCNc1nc(SCc2ccc([N+](=O)[O-])cc2)nc2nc(N(CC)CC)ncc12	none
Cc1ccc(-c2noc(COc3ccc(Cl)cc3C)n2)cc1	Dicer inh 5.7
CNc1nc(C)c([N+](=O)[O-])c(C)c1C#N	none
Cc1cc(=O)[nH]c(NCc2ccccc2)n1	none
O=S(=O)(/C=C/c1ccccc1)c1ccc(F)c(Cl)c1	none
Clc1ccc(Cn2nnc(N3CCCCC3)n2)cc1	none
COCn1c(COc2ccc3ccccc3c2)nc2ccccc21	none
O=C(Nc1ccc(C(F)(F)F)cc1)O/N=C/c1c(Cl)cccc1Cl	none
COc1ccc(Br)c(C(=O)c2nnn3c2nc(N)c2c(Cl)cccc23)c1	none
COC(=O)CSC1=C(C#N)C(c2ccc(O)c(OC)c2)CC(=O)N1 (configuration not stated)	none
COc1ccccc1C1Nc2c(C)cc(C)cc2-c2cc(C)nn21 (configuration not stated)	none
CCOC(=O)c1sc(=S)n(-c2ccc(OC)cc2)c1C	Dicer inh 4.2
COC(=O)C1=C(C)NC2=C(C(=O)CC(c3ccccc3)C2)C1c1ccccc1F (configuration not stated)	none
COc1ccc(-c2n[nH]c(C)c2-c2ccc(F)cc2)c(O)c1	none
Brc1cc2c(cc1Cn1c(-c3cncs3)nc3ccccc31)OCO2	Dicer inh 4.3
O=C1C=C(NCc2ccccc2)CC(c2ccc(Cl)cc2)C1 (configuration not stated)	none
c1ccc(-c2nnc(Sc3c4c(nc5ncnn35)CCC4)n2-c2ccccc2)cc1	none
N#CCCn1nc(-c2ccccc2)cc1N	none
CC(C)CC(NC(=O)Cc1ccsc1)C(=O)NNS(=O)(=O)c1ccc(Cl)cc1 (configuration not stated)	Dicer inh 12.5
C=C(C)Cc1c(COC)[nH]c(=S)[nH]c1=O	none
CCOC(=O)C1=C(C)NC2=C(C(=O)CC(C)(C)C2)C1c1ccccc1 (configuration not stated)	none
COCCN1C(=O)C(=O)/C(=C(\O)c2ccc(Cl)cc2)C12C(=O)N(C)c1ccccc12 (configuration not stated)	none
O=C(NC(=O)c1ccccc1Cl)c1ccccc1O	none
COC(=O)c1cn(C(=O)c2cccs2)c2ccccc12	Dicer inh 3.01
CC(C)(C)c1ccc(C(=O)NC(=O)Nc2cc(C(F)(F)F)cc(C(F)(F)F)c2)s1	none
COc1ccc(C2CC(=O)C3=C(C2)Nc2ccccc2NC3c2cccc(Br)c2)cc1 (configuration not stated)	none
CSC(N)=Nc1ccc(Cl)cc1	Dicer inh 3.04!
O=C(COc1ccc2c(c1)oc(=O)c1ccccc12)OCc1ccccc1	Dicer inh 4.5
COC(=O)C1=C(C)NC2=C(C(=O)CC(c3ccc(OC)cc3)C2)C1c1ccc(OC)c(OC)c1 (configuration not stated)	none
CCCOC(=O)C1=C(C)NC2=C(C(=O)CC(C)(C)C2)C1c1ccc(O)cc1 (configuration not stated)	Dicer inh 3.81
COc1cccc2c1OC(c1ccncc1)N1N=C(c3cc(C)ccc3O)CC21 (configuration not stated)	none
Cc1cc([N+](=O)[O-])ccc1N1CCCC1	none
CCCOc1ccc(C2c3c(oc4ccccc4c3=O)C(=O)N2c2nnc(C)s2)cc1OCC (configuration not stated)	none
Cn1c2c(c(=O)n(C)c1=O)C(c1cccc(F)c1)C1C(=O)c3ccccc3C1=N2 (configuration not stated)	none
CCN1C(=O)C2(/C(=C(/O)c3ccccc3)C(=O)C(=O)N2CCN2CCOCC2)c2ccccc21 (configuration not stated)	none
CCCN1C(=O)C(O)(CC(=O)c2c(C)n[nH]c2C)c2ccccc21 (configuration not stated)	none
Cc1sc2c(c1C)C(=O)/C(=C\Nc1ccccn1)S(=O)(=O)N2C	none

Source: PubChem BioAssay
